Results from the supplement of paper PMC8371130.
Structures can show the parent of a compound that is named as a salt.

Test system: HL-1
Assay: relative cell viability (CellTiter-Glo) vs DMSO control (% of DMSO control); higher = more viable cells
In short: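 In 384-well plates, 1000 HL-1 mouse atrial cardiomyocytes per well were plated with compounds at 40, 200, 1000 or 5000 nM in 0.01% DMSO. Hypoxia at 1% O2 for 48 h began one day later and was followed by 24 h of reoxygenation, with parallel plates held in normoxia. CellTiter-Glo luminescence gave cell viability relative to vehicle-treated control cells.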

[1] = oxygen condition: hypoxia 48 h (1% O2) + reoxygenation 24 h, 40 nM
[2] = oxygen condition: hypoxia 48 h (1% O2) + reoxygenation 24 h, 200 nM
[3] = oxygen condition: hypoxia 48 h (1% O2) + reoxygenation 24 h, 1000 nM
[4] = oxygen condition: hypoxia 48 h (1% O2) + reoxygenation 24 h, 5000 nM
[5] = oxygen condition: normoxia 72 h, 40 nM
[6] = oxygen condition: normoxia 72 h, 200 nM
[7] = oxygen condition: normoxia 72 h, 1000 nM
[8] = oxygen condition: normoxia 72 h, 5000 nM

SMILES | relative cell viability [1] | relative cell viability [2] | relative cell viability [3] | relative cell viability [4] | relative cell viability [5] | relative cell viability [6] | relative cell viability [7] | relative cell viability [8]
C#Cc1cccc(Nc2ncnc3cc(OCCOC)c(OCCO)cc23)c1 | 100 | 106 | 107 | 109 | 111 | 104 | 105 | 121
CCN(CC)C(=O)C1(c2ccccc2)CC1CN (stereo not drawn) [Milnacipran HCl] | 107 | 108 | 105 | 118 | 107 | 101 | 106 | 109
Nc1nc(Cl)nc2c1ncn2[C@@H]1O[C@H](CO)[C@@H](O)[C@@H]1F [Clofarabine] | 114 | 69.7 | 6.59 | 2.39 | 106 | 62.6 | 3.43 | 1.95
COc1cccc2c1C(=O)c1c(O)c3c(c(O)c1C2=O)C[C@@](O)(C(C)=O)C[C@@H]3O[C@H]1C[C@H](N)[C@H](O)[C@H](C)O1 [Daunorubicin HCl] | 56.7 | 30.5 | 17.2 | 2.34 | 62.6 | 29.6 | 10.3 | 2.68
CC[C@@]1(O)C(=O)OCc2c1cc1n(c2=O)Cc2cc3c(CN(C)C)c(O)ccc3nc2-1 [Topotecan HCl] | 58.6 | 37.4 | 19.8 | 9.1 | 52.3 | 30.9 | 15.1 | 6.41
CCN(CC)CC(=O)Nc1c(C)cccc1C [Lidocaine] | 111 | 106 | 104 | 111 | 112 | 108 | 109 | 112
CC/C(=C(/CC)c1ccc(O)cc1)c1ccc(O)cc1 [Diethylstilbestrol] | 105 | 106 | 107 | 109 | 108 | 96.7 | 108 | 112
CC[C@H]1OC(=O)[C@H](C)[C@@H](O[C@H]2C[C@@](C)(OC)[C@@H](O)[C@H](C)O2)[C@H](C)[C@@H](O[C@@H]2O[C@H](C)C[C@H](N(C)C)[C@H]2O)[C@](C)(O)C[C@@H](C)/C(=N\OCOCCOC)[C@H](C)[C@@H](O)[C@]1(C)O [Roxithromycin] | 101 | 106 | 101 | 106 | 101 | 100 | 103 | 112
O=C(NCCN1CCOCC1)c1ccc(Cl)cc1 [Moclobemide] | 113 | 111 | 102 | 120 | 108 | 100 | 119 | 121
CC(C)OC(=O)C(C)(C)Oc1ccc(C(=O)c2ccc(Cl)cc2)cc1 [Fenofibrate] | 103 | 105 | 108 | 110 | 103 | 97.9 | 97.5 | 112
C[C@@]12C[C@@]3(O)O[C@@H](O1)[C@]1(COC(=O)c4ccccc4)[C@H]3C[C@@]12O[C@@H]1O[C@H](CO)[C@@H](O)[C@H](O)[C@H]1O [Paeoniflorin] | 106 | 102 | 108 | 118 | 107 | 111 | 109 | 118
N#Cc1ccc(C(c2ccc(C#N)cc2)n2cncn2)cc1 [Letrozole] | 103 | 105 | 109 | 104 | 107 | 110 | 105 | 110
C[C@]12CC[C@@H]3c4ccc(O)cc4CC[C@H]3[C@@H]1C[C@@H](O)[C@@H]2O [Estriol] | 101 | 99.3 | 95.4 | 103 | 105 | 101 | 99.8 | 104
N[C@@H](Cc1ccc(O)c(O)c1)C(=O)O [Levodopa] | 110 | 109 | 107 | 110 | 104 | 101 | 108 | 104
CN(C)CCC(c1ccc(Cl)cc1)c1ccccn1 (stereo not drawn) [Chlorpheniramine Maleate] | 87.2 | 101 | 98.4 | 117 | 101 | 114 | 105 | 121
Cc1cccc(C)c1OCC(C)N (stereo not drawn) [Mexiletine HCl] | 108 | 105 | 104 | 121 | 103 | 105 | 107 | 123
COc1ccc(C2C(=O)c3ccccc3C2=O)cc1 [Anisindione] | 99.6 | 102 | 105 | 118 | 102 | 78.2 | 114 | 120
CCOC(=O)C1=C(C)NC(C)=C(C(=O)OC)C1c1cccc(Cl)c1Cl (stereo not drawn) [Felodipine] | 101 | 105 | 88.9 | 98.7 | 99.1 | 101 | 98 | 101
Cc1cc(C)nc(NS(=O)(=O)c2ccc(N)cc2)n1 [Sulfamethazine] | 102 | 104 | 104 | 112 | 94.6 | 104 | 105 | 119
Cc1ccc(NC(=O)c2ccc(CN3CCN(C)CC3)cc2)cc1Nc1nccc(-c2cccnc2)n1 [Imatinib Mesylate] | 121 | 117 | 136 | 111 | 122 | 146 | 156 | 117
N[C@H](Cc1ccccc1)C(=O)O [D-Phenylalanine] | 103 | 99.4 | 109 | 111 | 92 | 101 | 108 | 116

SMILES | relative cell viability [1] | relative cell viability [2] | relative cell viability [3] | relative cell viability [4] | relative cell viability [5] | relative cell viability [6] | relative cell viability [7] | relative cell viability [8]
CCCNCC(O)COc1ccccc1C(=O)CCc1ccccc1 (stereo not drawn) [Propafenone] | 97.1 | 105 | 108 | 105 | 107 | 102 | 110 | 103
CC(C)OC(=O)C(C(=O)OC(C)C)=C1SC=CS1 [Malotilate] | 89.7 | 105 | 115 | 109 | 102 | 104 | 111 | 109
CCC1=C(C)CN(C(=O)NCCc2ccc(S(=O)(=O)NC(=O)N[C@H]3CC[C@H](C)CC3)cc2)C1=O [Glimepiride] | 93.1 | 96.3 | 95.2 | 106 | 88.9 | 77.4 | 94.7 | 105
Cc1c(O)c(=O)ccn1C [Deferiprone] | 108 | 102 | 102 | 112 | 100 | 102 | 107 | 111
Cn1c(CNc2ccc(C(=N)N)cc2)nc2cc(C(=O)N(CCC(=O)O)c3ccccn3)ccc21 | 104 | 96 | 102 | 108 | 102 | 102 | 102 | 106
COC(=O)C1=C(C)NC(C)=C(C(=O)OCCN(C)Cc2ccccc2)C1c1cccc([N+](=O)[O-])c1 (stereo not drawn) [Nicardipine HCl] | 107 | 111 | 112 | 114 | 107 | 106 | 105 | 122
Cc1ccc(S(=O)(=O)NC(=O)NN2CCCCCC2)cc1 [Tolazamide] | 101 | 103 | 98.3 | 110 | 102 | 99.1 | 106 | 117
O=NO [Sodium nitrite] | 109 | 110 | 116 | 122 | 109 | 116 | 107 | 114
CN1CC2c3ccccc3Oc3ccc(Cl)cc3C2C1 (stereo not drawn) [Asenapine] | 105 | 104 | 108 | 106 | 111 | 101 | 103 | 111
NS(=O)(=O)c1cc2c(cc1Cl)NCNS2(=O)=O [Hydrochlorothiazide] | 103 | 106 | 110 | 106 | 110 | 107 | 107 | 115
CN1CC(=O)NC1=N [Creatinine] | 105 | 104 | 106 | 114 | 102 | 97.3 | 100 | 108
N[C@@H](Cc1cc(I)c(Oc2cc(I)c(O)c(I)c2)c(I)c1)C(=O)O [L-Thyroxine] | 98.5 | 101 | 99.6 | 110 | 108 | 101 | 99.3 | 109
O=P(O)(O)C(O)(Cn1ccnc1)P(=O)(O)O [Zoledronic Acid] | 104 | 100 | 100 | 111 | 104 | 107 | 102 | 109
O=C(NCCO[N+](=O)[O-])c1cccnc1 [Nicorandil] | 101 | 105 | 108 | 102 | 104 | 98.1 | 99.2 | 102
NC[C@H](O)c1ccc(O)c(O)c1 [Noradrenaline bitartrate monohydrate] | 105 | 104 | 104 | 111 | 98.9 | 99.7 | 113 | 109
CS(=O)(=O)Nc1ccc([N+](=O)[O-])cc1Oc1ccccc1 [Nimesulide] | 105 | 105 | 109 | 103 | 108 | 105 | 102 | 104
CCCCCCCN(CC)CCCC(O)c1ccc(NS(C)(=O)=O)cc1 (stereo not drawn) [Ibutilide fumarate] | 103 | 95.7 | 98.8 | 92.9 | 98.3 | 97.9 | 97.3 | 97.6
CC(C)(CO)[C@@H](O)C(=O)NCCC(=O)O [Pantothenic acid] | 100 | 103 | 104 | 108 | 100 | 101 | 99.5 | 106
CC1=NN(c2ccccc2)C(=O)C1 [Edaravone] | 101 | 97.7 | 95.2 | 108 | 95.7 | 95.9 | 98.9 | 103
CN(C)CCN(Cc1cccs1)c1ccccn1 [Methapyrilene HCl] | 104 | 104 | 104 | 84.1 | 109 | 107 | 111 | 111
